The structures appear in SMILES notation. The campaign covered roughly 48,000 compounds. About 13,000 (27%) showed an effect of 50% or more. The list shows a part of the results.

This experiment has as its system Wolbachia pipientis. Description: Anti-Wolbachia Cell-Based Screen. It counts as functional. Set-up: scale not given: in the data most compounds retested in dose-response had high values. The settings on record: 5 µM.
Consider `Cc1cc(C)n2ncc(CN3CCC(n4cc(CCO)nn4)CC3)c2n1`, for which the “Percent Effect” value is 4.389%.
For the molecule `COc1ccc(-c2ccnc3nc(N4CCCC4)[nH]c(=O)c23)cc1OC`, the “Percent Effect” value was 143.1%.
Turning to `Cc1cc(CNc2ccc(C(=O)N3CCc4ccccc43)cn2)on1`, the “Percent Effect” value is listed as 23.63%.
As for `c1cn(Cc2nnc(C3CCN(C4CCNCC4)CC3)n2C2CC2)cn1`, the figure is -5.551%; as for `Cc1nc(C)n(CC2CCCN(Cc3nc(C)c(C)o3)C2)n1` (stereo not given), 2.327%; as for `c1cnc(CC2COCCN(C3CCCCC3)C2)cn1` (stereo not given), 106.9%.
Next, `CCNC(=O)CNC(=O)Nc1c(F)cc(F)cc1-c1ccccc1`: 120.1%; `CN(c1ncc(C(=O)Nc2ccccc2)c(N)n1)C1CCCCC1`: -11.44%.
Turning to `Cn1cc(-c2cc(C(F)(F)F)n(CCCN)n2)cn1`, the “Percent Effect” value is on record as 106%.
Consider `CNc1cccc(C2CCCN(C(=O)Cc3ccccc3)C2)n1` (stereo not given), for which the “Percent Effect” value worked out at 110.2%.
As for `O=C(c1cccs1)N1CCc2nnc(COc3cncnc3)n2CC1`, the figure is 6.421%.
Next, `COCC(=O)N1CCC2(CCCN(Cc3cc(OC)ccc3F)C2)C1` (stereo not given): 2.404%; `CCCS(=O)(=O)NCc1cccnc1OCc1ccccc1`: 9.301%; `O=C(CCCNCc1ccc(Cl)c2cccnc12)NC1CC1`: -3.748%.
On to `CN(C)CCN(C)C(=O)Nc1cc(F)cc(N2CCCC2)c1`, for which the “Percent Effect” value is 23.94%.
As for `CC(=O)N1CCCN(C(=O)c2csc(-c3ccc(C)cc3C)n2)CC1`, the “Percent Effect” value was -4.506%.
As for `COCCn1ccc2ccc(C(=O)N3CCN(C(C)=O)CC3)cc21`, the “Percent Effect” value is recorded as 108.9%.
For the molecule `Cc1nn(CCC#N)c(C)c1[C@@H]1C=C[C@@H](NCc2cccc(Cl)c2)C1`, the “Percent Effect” value was -10.09%.
`O=C(c1ccc(-n2cccn2)nc1)N1CCC(c2ccn[nH]2)C1` (stereo not given): the “Percent Effect” value worked out at 151%.
For `COc1ccc(OC)c(C(=O)N(C)Cc2nnc3ccccn23)c1`, the “Percent Effect” value was 126.3%.
Next, `CCn1cc(NC(=O)NCC(O)COc2cccc(F)c2)cn1` (stereo not given): -10.6%.
As for `c1csc(CN2CCCN(c3ccc(Cn4ccnc4)cn3)CC2)c1`, the “Percent Effect” value turned out to be 106.4%.
As for `CN(Cc1cc(F)ccc1C#N)CC(C)(CO)CO`, the figure is 8.99%.
As for `CCCC(=O)N(CCN1CCOCC1)c1nc2c(OC)ccc(C)c2s1.Cl`, the figure is 15.71%; as for `CN(Cc1cc2n(n1)CCCNC2)Cc1cc(-c2ccncc2)no1`, 4.022%.
With `O=C(CN1CCN(CC2CCOc3ccccc3C2)CC1)N1CCCC1` (stereo not given), the “Percent Effect” value is 1.365%.
For `CCC(=O)N1CCN(c2cc(-n3cnc(C)c3C)nc(C)n2)CC1`, the “Percent Effect” value is -0.8212%.
On to `Cn1ncc2c1NC(=O)CC2c1ccc(O)cc1` (stereo not given), for which the “Percent Effect” value is reported as 38.62%.
As for `COc1ccc(-c2noc(C3CC(C(C)C)=NO3)n2)cc1` (stereo not given), the figure is -24.09%.
Regarding `CNCc1nc(-c2ccc3c(c2)OCO3)c[nH]1.Cl.Cl`, the “Percent Effect” value is listed as -0.9226%.
Next, `Cc1cc(C)n(C2CCCN(C(=O)COCC(F)(F)F)C2)n1` (stereo not given): -14.38%; `O=C(O)C(F)(F)F.c1csc(CN2CCc3onc(Cn4cccc4)c3C2)c1`: -13.64%; `COCC(=O)N1CCC(c2cc(-c3ccc(N)nc3)cc(C)n2)CC1`: 134.8%.
Next, `CC(C(=O)NC1CC1)S(=O)(=O)Cc1nc(Cc2ccccc2)no1` (stereo not given): -3.587%; `Cc1nc(C(=O)N2CCc3c(nc(-c4ccncc4)[nH]c3=O)C2)cs1`: -11.53%.
As for `Cc1c(Cl)ccc2ccc(NC(CO)CO)nc12`, the figure is -19.83%; as for `COC(=O)CNC(=O)C12CCC(=O)N1c1cc(Cl)ccc1S2` (stereo not given), -3.577%; as for `Cc1ccc(NC2CCCN(Cc3ccc(Cl)cc3)C2)nn1` (stereo not given), 105.3%.
As to `Cn1cc(CCNCC2CNc3ccnn3C2)cn1` (stereo not given), the “Percent Effect” value stood at -8.259%.
As for `CC(=O)N(CCc1ccccc1)CC(=O)NC(C)(C)C#N`, the figure is -33.05%; as for `COC(=O)c1sccc1CN1CCN(C(=O)c2ccc(C)o2)CC1`, -11.02%; as for `CC1CC2(CCN(C(=O)c3c[nH]cn3)CC2)c2ccccc21` (stereo not given), 62.95%.
`CCN1CC2(CCN(C(=O)C(C)Oc3ccc(F)cc3Cl)CC2)CC1=O` (stereo not given): the “Percent Effect” value was -0.3825%.
In the case of `Cc1nccn1C1CCCN(C(=O)c2cccc(Cn3ccnc3)c2)C1` (stereo not given), the “Percent Effect” value was 99.35%.
As for `CN1CCCC[C@@H]2[C@H]1[C@@H](c1ccccc1)CCN2C(=O)c1cccnc1`, the figure is 94.07%; as for `COc1ccc(-c2cc(CC3(NCc4ccc(C)o4)COC3)no2)cc1`, 0%; as for `CC(Oc1ccccc1C(F)(F)F)C(=O)NCCC(=O)N(C)C` (stereo not given), 4.179%.
Next, `O=C(O)C(F)(F)F.O=C(O)C(F)(F)F.c1cncc(CN2CCc3ncnc(C4CC4)c3CC2)c1`: 8.838%; `c1ccc(Cc2noc(CN3CCCC3C3CCCCC3)n2)cc1` (stereo not given): 35.45%.
Turning to `Cc1[nH]ccc1C(=O)N[C@H]1CN(S(C)(=O)=O)C[C@@H]1C1CC1`, the “Percent Effect” value is given as 3.151%.
`CCc1ccc(S(=O)(=O)N2CC[C@@](O)(CCOC)[C@H](C)C2)cc1`: the “Percent Effect” value was -34.1%.
As for `CN1CCN(c2ncnc3c2c(C(=O)NC2CC2)c2ccccn23)CC1`, the figure is -8.273%.
On to `c1ccc(SCCN2CCN(CCn3cncn3)CC2)cc1`, for which the “Percent Effect” value is on record as 8.727%.
With `CN(CC1CCCN1C)c1nccc(C2CCCC2)n1` (stereo not given), the “Percent Effect” value is recorded as 25.37%.
For `Cc1nn(C)c(N2CCOCC2)c1CNC(c1cccs1)C(C)C` (stereo not given), the “Percent Effect” value stood at 11.33%.
In the case of `COCC(=O)N(C)Cc1ccc(F)c(F)c1`, the “Percent Effect” value turned out to be 111.3%.
Take `Cc1cccc(C(C(=O)N2CCN(C(=O)c3ccc[nH]3)CC2)N(C)C)c1` (stereo not given): the “Percent Effect” value is 8.522%.
Next, `Cl.Cl.c1csc(CN2CCc3c(CNc4nncs4)cncc3C2)c1`: 13.01%; `CN(c1ccncn1)C1CC2(CCN(C(=O)c3cncs3)C2)C1` (stereo not given): 101.7%; `CN1CC(=O)N(c2cccc(F)c2)CC12CCN(Cc1ccco1)C2` (stereo not given): -8.082%.
Consider `COc1nccnc1N1CCN(Cc2cccc(C)c2)C(=O)C1`, for which the “Percent Effect” value is -1.846%.
Take `Cc1ccc(C2COCCN2C(=O)c2ccc(N(C)C)cc2)o1` (stereo not given): the “Percent Effect” value is on record as 16.04%.
In the case of `COc1ccc(CNC(=O)CCc2nnc3ccccn3c2=O)cc1`, the “Percent Effect” value amounted to 126.1%.
Next, `CNC(=O)C(C)(C)N1CCC[C@H]1C(=O)NCC1CC1`: 11.03%.
As for `Cn1c(C(F)(F)F)nn(CCNC(=O)c2cnc3ccccc3n2)c1=O`, the figure is 1.982%; as for `CC(C)N(C)Cc1cnc2n1CCN(Cc1ccc(F)cc1)C2.O=C(O)C(F)(F)F.O=C(O)C(F)(F)F`, 108.1%; as for `c1csc(-c2nc(CNC3CCc4ncnn4C3)cs2)c1` (stereo not given), -10.85%.
Next, `CCCc1noc(CCC(=O)N2CCN(C)CC2c2ccccc2)n1` (stereo not given): 7.741%.
Take `Cc1nnc2n1CCN(C(=O)CN1C(=O)CCOc3ccccc31)C2`: the “Percent Effect” value is given as -10.74%.
In the case of `COCC1CC2(CCN(Cc3cnn(C)c3)CC2)CN1c1ncccn1.O=C(O)C(F)(F)F.O=C(O)C(F)(F)F` (stereo not given), the “Percent Effect” value is -8.289%.
Next, `CC(C)NC(=O)c1nc(Cn2c(C(F)F)nc3ccccc32)no1`: 117.9%.
As for `O=C(NCc1ccc(-n2cncn2)nc1)c1cc[nH]n1`, the “Percent Effect” value was 86.29%.
As for `CC(=O)N1CCN(C)CC(COCc2ccccc2)C1` (stereo not given), the figure is -1.846%; as for `c1ccc(-c2ncn(CCCN3CCOCC3)c2-c2ccncc2)cc1`, -9.931%.
As for `NC1(C(=O)NCC2CCCN(Cc3cccc4nonc34)C2)CCC1` (stereo not given), the “Percent Effect” value is on record as -1.452%.
`Cc1noc(C)c1NC(=O)NC1CCN(C(=O)OC(C)(C)C)CC1`: the “Percent Effect” value is on record as -1.211%.
Next, `CN1C(=O)CO[C@H](c2ccc(NC(=O)Cc3cccs3)cc2)[C@H]1CO`: -17.64%.
`COCCN(Cc1ccc(C)cc1)Cc1c[nH]cn1`: the “Percent Effect” value came out at -2.598%.
As for `Cc1nc(NC2CCCC2)cc(C2CCN2c2ncccn2)n1` (stereo not given), the figure is 84.97%; as for `CC(C)c1nc(CN(C)Cc2ncccc2C(=O)O)cs1`, -6.183%.
Next, `CN(C)c1nccc(C2CCN(c3ncccn3)CC2)n1`: 131.2%; `CN(CC(=O)NCCc1cc2ccccc2o1)S(C)(=O)=O`: 6.714%.
As for `Nc1nc2nc(C3CCN(C(=O)c4cscn4)C3)ccc2s1` (stereo not given), the “Percent Effect” value stood at 104%.
Next, `c1cnc(N2CCc3onc(CN4CCOCC4)c3C2)cn1`: 102%; `CC(C)(C)c1ncc(C(=O)NCCS(N)(=O)=O)s1`: -2.112%.
As for `Cc1ccc(CNC(=O)c2ccc(CNS(C)(=O)=O)o2)cc1F`, the figure is 2.956%.
On to `CCOCC(=O)N1C[C@@H]2COC[C@]2(c2nc(C)no2)C1`, for which the “Percent Effect” value is given as 107.1%.
Next, `CCN(Cc1ccco1)C(=O)NCC(c1cccs1)N(C)C` (stereo not given): -4.593%; `CCCS(=O)(=O)N1CCC2(CCCN(c3ncc(F)cn3)C2)C1` (stereo not given): 14.12%.
Next, `O=C(NC1CC(=O)N(C2CC2)C1)c1ccc(Cl)s1` (stereo not given): -7.498%; `COC(=O)C(C)N(Cc1cc(C)on1)C1CC1` (stereo not given): -2.266%; `CC(C)c1nc2c(n1C)CCN(Cc1nc(-c3cccs3)no1)C2`: -3.537%.
On to `CC[C@@H](CO)NC(=O)c1coc(COc2ccc3sc(C)nc3c2)n1`, for which the “Percent Effect” value came to -14.59%.
As for `Cc1ccc(C)c2c(C)c(C(=O)NCCC(=O)N3CCOCC3)oc12`, the “Percent Effect” value worked out at 9.055%.
Regarding `Cc1cccc(N(CCC(N)=O)C(=O)c2ccnc(C)n2)c1`, the “Percent Effect” value came to -10.53%.
Next, `COCC(=O)N1CCC(c2cc(N(C)C)cc(C)n2)CC1`: 144.6%.
For `O=S(=O)(C1CC1)N1CCc2ncnc(-c3ccc(F)cc3)c2CC1`, the “Percent Effect” value is 10.52%.
Next, `COc1c(C2CCCN2Cc2cc(C)no2)c(C)nn1C` (stereo not given): -10.58%; `Cn1nc(C(=O)N2CCSCC2)cc1NC(=O)c1ccco1`: 98.85%; `CCc1cnc(CN(C(C)=O)C2CCN(CCc3ccccn3)C2)o1` (stereo not given): 119.1%.
Next, `CC(C)c1nc(N2CC[C@@H](N(C)CCc3ccccn3)[C@H](O)C2)no1`: -7.34%.
As for `Clc1cnccc1N1CCCOCC1`, the figure is 1.077%.
As to `O=c1cc(CN2CCC(CCc3ccc(O)cc3)CC2)[nH]c(=O)[nH]1`, the “Percent Effect” value worked out at -18.62%.
For `Cn1ncc2c(N[C@H]3CCCC[C@@H]3O)nc(C(C)(C)C)nc21`, the “Percent Effect” value is 2.356%.
In the case of `c1ccc(-c2noc(CN3CCc4c(ncn4C4CC4)C3)n2)nc1`, the “Percent Effect” value was -14.25%.
